Measured values as given in PubChem BioAssay AID590 (National Center for Advancing Translational Sciences (NCATS), 2007).
The campaign covered roughly 59,000 compounds. About 6,500 (11%) were called active. Inconclusive results (about 15%) are left out. Cut-off read from the data, not from the text of the source: active = max dye-equivalent concentration above about 10 nM; inconclusive = mostly about 1.1 nM to 9.6 nM; inactive = weaker than that. The sample as a whole holds a higher share of actives than the screen did. Peptide text beside a SMILES is read from it.

Assay: qHTS Assay for Spectroscopic Profiling in A350 Spectral Region
Conditions: Compound autofluorescence, 340/450 nm, Alexa 350 dye-equivalents; stronger effect = higher value

Row | SMILES | max dye-equivalent concentration
1 | O=C(Nc1ccc(Oc2ccccc2)cc1)c1ccco1 | inactive
2 | COc1ccc(C2N=C(N)N=C(N)N2c2ccccc2)cc1OC (stereo not given) | inactive
3 | CCCc1nnc(NC(=O)CN2C(=O)c3ccccc3S2(=O)=O)s1 | inactive
4 | CCOC(=O)Cn1c(SC)nc2sc3c(c2c1=O)CC(C)(C)OC3 | inactive
5 | CSCCC(NC(N)=O)C(=O)N(C)CC(=O)Nc1ccc(C)cc1 (stereo not given) | inactive
6 | COc1ccc(-c2noc(CN(C)S(=O)(=O)c3ccc(C)cc3)n2)cc1 | inactive
7 | COC(=O)c1ccc(C2C3=C(Nc4nnnn42)c2ccccc2OC3)cc1 (stereo not given) | 74 nM (active)
8 | Cc1cc(N2CCCC2=O)cc(C)c1S(N)(=O)=O | inactive
9 | COc1ccccc1N(C(=O)Cn1nnc2ccccc21)C(C(=O)NCc1ccco1)c1ccc(C)o1 (stereo not given) | inactive
10 | Cn1c(=O)c(-c2ccccc2)nc2cnc(N3CCNCC3)nc21 | 320 nM (active)
11 | O=C(Nc1ccon1)c1cccc(Cl)c1 | inactive
12 | O=C(CCn1c(=S)[nH]c2ccccc2c1=O)NCCCN1CCCC1=O | inactive
13 | O=P(c1ccc2c(c1)OCCO2)(N1CCOCC1)N1CCOCC1 | inactive
14 | NS(=O)(=O)c1cc(C(=O)O)c(Cl)c([N+](=O)[O-])c1Cl | inactive
15 | CN(C(=O)c1ccno1)c1nnc(-c2cccnc2)s1 | inactive
16 | CCC(c1nnnn1C1CCCC1)N(Cc1cccs1)Cc1cc2cccc(C)c2[nH]c1=O (stereo not given) | inactive
17 | CC1(CCC(=O)OC2CCCCC2)OCCO1 | inactive
18 | Cc1cnc(CNc2nc(-c3cccnc3)nc3ccccc23)cn1 | inactive
19 | Cn1cc(-c2nc3cnc(N4CCNCC4)nc3n(CCC#N)c2=O)c2ccccc21 | inactive
20 | CCOC(=O)C1CCCCN1Cc1ccc(OC)c(OC)c1OC (stereo not given) | inactive
21 | O=C(Oc1ccc2c(c1)CN(Cc1ccccc1)CO2)c1ccccc1 | inactive
22 | CCOC(=O)N1CCC(O)(c2cc(C)c(C)cc2C)CC1 | inactive
23 | CCOC(=O)c1ccc(CS(=O)c2ccc(Cl)cc2)o1 (stereo not given) | inactive
24 | Cc1cc(C(=O)COC(=O)c2cccs2)c(C)n1-c1c(C)n(C)n(-c2ccccc2)c1=O | inactive
25 | CN(C)C(=O)/N=N\C(=O)N(C)C | inactive
26 | Cn1c(-c2ccco2)nc2cc3ccccc3cc21 | 1100 nM (active)
27 | Cc1nc(-c2ccc(NC(=O)c3cccs3)cc2)cs1 | 280 nM (active)

Row | SMILES | max dye-equivalent concentration
28 | c1ccc2c(Nc3ccncc3)nc(-c3ccoc3)nc2c1 | inactive
29 | CCCc1cc(=O)[nH]c(SCc2ccc(C#N)cc2)n1 | inactive
30 | COCCn1c(=O)c(-c2cccs2)nc2cncnc21 | 89 nM (active)
31 | O=C(CCN1C(=O)c2ccncc2C1=O)Nc1ccc2c(c1)OCCO2 | inactive
32 | O=C(c1ccc2c(c1)OCCO2)C1CCN(S(=O)(=O)c2cccc(F)c2)CC1 | 12 nM (active)
33 | CCCn1nnc2sc3c(c2c1=O)CCC(C)C3 (stereo not given) | 32 nM (active)
34 | C/C(N)=C(\C#N)C(=O)NCCc1ccccn1 | 12 nM (active)
35 | CCOC(=O)c1sc(NC(=O)c2cc(S(=O)(=O)N3CCOCC3)ccc2C)nc1C | inactive
36 | O=C(Nc1cccc(C(=O)N2CCCC2)c1)c1ccccc1 | inactive
37 | COc1ccc(CC(=O)Nc2ccc(-c3nnc(-c4ccc(C)cc4)o3)cc2)cc1 | inactive
38 | CCOC(=O)Cc1csc(NC(=O)C(C)(C)C)n1 | inactive
39 | COc1ccc(CNc2ncncc2-c2ccccc2C)c(OC)c1 | inactive
40 | Cc1cccc(-n2c(N)cc(=O)nc2SC(C)C(=O)NC2CCCCC2)c1 (stereo not given) | inactive
41 | COc1ccc(CCn2c(=N)c(C(=O)NCc3ccco3)cc3c(=O)n4cccc(C)c4nc32)cc1 | 15 nM (active)
42 | CC(=O)c1c(N)n(C)c(=O)n(C)c1=O | inactive
43 | CC1CCCC(NC(=O)CSc2nccn2C)C1C (stereo not given) | inactive
44 | CCc1nnc(NC(=O)c2ccc(S(=O)(=O)NC3CCCCC3)cc2)s1 | inactive
45 | CC(=O)Nc1ccn(Cc2c(F)cccc2Cl)n1 | inactive
46 | Cn1cccc1C(=O)NC(=O)COC(=O)Cc1coc2ccc3ccccc3c12 | 38 nM (active)
47 | O=C(Nc1ccccc1F)c1cc(S(=O)(=O)N2CCCCC2)cs1 | inactive
48 | CC(=O)C1C(c2cccc(Oc3ccccc3)c2)NC(=O)NC1(O)C(F)(F)F (stereo not given) | inactive
49 | N#Cc1ccccc1-c1ccc2ncnc(NCc3cccnc3)c2c1 | inactive
50 | COc1ccc2[nH]cc(CCNc3cc(-c4ccccc4CN(C)C)ncn3)c2c1 | inactive
51 | COC(=O)c1cc(S(=O)(=O)NC2CCN(Cc3ccccc3)CC2)cn1C | inactive
52 | Cn1c(-c2ccc(F)cc2)cnc1SCC(=O)NCc1ccco1 | inactive
53 | CCc1nc(Nc2ccc3nccnc3c2)c2oc3ccccc3c2n1 | 82 nM (active)
54 | NC(=NC(=O)c1ccccc1)C1=C(O)CCC1=O | inactive

Row | SMILES | max dye-equivalent concentration
55 | CCCC(=O)N1c2ccc(-c3csc(N)n3)cc2CC1C (stereo not given) | inactive
56 | O=C(CSc1nnc(-c2ccco2)n1CC1CCCO1)c1ccccc1 (stereo not given) | inactive
57 | CCOC(=O)c1csc(NC(=O)c2ccc(S(=O)(=O)N3CCCC3)cc2)n1 | inactive
58 | O=S(=O)(c1cccs1)N1CCc2ccccc2C1 | inactive
59 | CC1(C)CC(=O)C(C2=NC(C)(C)Cc3ccccc32)=C(O)C1 | inactive
60 | O=S(=O)(N1CCOCC1)N1CCN(c2ccccc2F)CC1 | inactive
61 | COCCNc1nc(-n2nc(C)cc2C)nc2sc3c(c12)CCCC3 | 1300 nM (active)
62 | COc1ccc(OCC(=O)OCCN(C)C)cc1 | inactive
63 | CC(=O)NC(C(=O)NCC(N)=O)C(C)C (stereo not given) (HELM PEPTIDE1{[ac].[CC(C)C(N[*:1])C(=O)[*:2]].G.[am]}$$$$V2.0) | inactive
64 | COc1ccccc1-n1cnc2cc(NS(=O)(=O)c3ccccc3)ccc21 | inactive
65 | Brc1ccc(Nc2c3c(nc4ncnn24)CCC3)cc1 | inactive
66 | Cc1cn(C2C=CC(CO)O2)c(=O)[nH]c1=O (stereo not given) | inactive
67 | CCOc1ccc2[nH]c(=O)c(CN(Cc3nnnn3Cc3ccccc3)CC3CCCO3)cc2c1 (stereo not given) | 150 nM (active)
68 | CCOC(=O)CSc1nc2c(c(=O)n(Cc3ccccc3Cl)c(=O)n2C)n1C | inactive
69 | Cn1c(C(=O)NCCN2CCc3ccccc3C2)cc2c(=O)[nH]c3ccccc3c21 | inactive
70 | O=C(CSc1nc2ccccc2o1)N1CCN(c2ccc(Cl)cc2)CC1 | inactive
71 | COc1ccc(OC)c(-n2cc3c(=O)n(C)c(=O)n(C)c3c2)c1 | inactive
72 | COc1ccc(-n2c(SCC(=O)NCc3cccs3)nnc2-c2ccoc2C)cc1 | 27 nM (active)
73 | Cc1ccc(NC(=O)C2CC(c3ccc(F)cc3)=NO2)cc1 (stereo not given) | inactive
74 | CCOc1cc(C2C(C(=O)OC)=CN(C3CCCC3)C=C2C(=O)OC)cc(Br)c1O | 230 nM (active)
75 | Cc1cccc(-c2noc(-c3ccc(F)cc3)n2)c1 | inactive
76 | CCCCC(=O)Nc1ccc(C(=O)NCCCn2ccnc2)cc1 | inactive
77 | O=C(N1CCOCC1)N1CCOCC1 | inactive
78 | Oc1ccc2nc(Cc3ccccc3)[nH]c2c1 | inactive
79 | COc1cccc(N2CC(C(=O)Nc3c(C)cccc3C)CC2=O)c1 (stereo not given) | 19 nM (active)
80 | Cc1cccc(N=C2NC(=O)CS2)c1C | inactive
81 | c1ccc2[nH]c(NCCN3CCOCC3)nc2c1 | inactive

Row | SMILES | max dye-equivalent concentration
82 | CC(Sc1nc2ccccc2c(=O)n1Cc1ccco1)C(=O)c1ccccc1 (stereo not given) | inactive
83 | Cc1cc2nc(-c3ccc(NC(=O)c4cccnc4)cc3)oc2cc1C | 90 nM (active)
84 | CCOc1ccc2[nH]c(=O)c(CN(CCCO)C(C)=O)cc2c1 | 290 nM (active)
85 | CC1(C)CC(=O)NC=C(c2ccccc2)C1 | inactive
86 | O=c1nc(N2CCOCC2)nc2n1CCO2 | inactive
87 | C=CCn1c(=O)c2ccccc2n2c(SCC(=O)N3CCCc4ccccc43)nnc12 | inactive
88 | CS(=O)(=O)N(CC(=O)N1CCN(Cc2ccc3c(c2)OCO3)CC1)c1ccc2c(c1)OCO2 | inactive
89 | CCOC(=O)Cn1c2c(c(-c3ccccc3OC)cc1=O)CCCC2 | inactive
90 | Cc1cc(NC(=O)CCC(=O)N(c2cccc(F)c2)C(C(=O)NC2CCCC2)c2ccncc2)no1 (stereo not given) | inactive
91 | CCOC(=O)N1CCN(C(=O)c2n[nH]c(=O)c3ccccc23)CC1 | inactive
92 | Cc1ccccc1CN1CCN(C(=O)c2cccc(F)c2)CC1 | inactive
93 | Cc1ccc(-n2nc3cc(Cl)c(NC(=O)c4ccco4)cc3n2)cc1 | 52 nM (active)
94 | O=C(Nc1ccc(Cl)cn1)Nc1cccs1 | inactive
95 | O=c1ccn(Cc2ccccc2Cl)cc1 | inactive
96 | CCc1nnc(NC(=O)CSc2nnc(Cc3ccccc3)n2-c2ccc(OC)cc2)s1 | inactive
97 | CCc1nc2oc3ccccc3c(=O)c2c(=O)n1Cc1ccc(OC)cc1 | inactive
98 | CC(N)=NCc1cccc(CN)c1 | inactive
99 | CSCC[C@H](NC(=O)NCc1cccs1)C(=O)O | inactive
100 | Cc1ccc(C(=O)OCC(=O)NCc2ccc3c(c2)OCO3)s1 | inactive
101 | Cc1ccccc1-c1nc(N(C)Cc2ccco2)c2ccccc2n1 | inactive
102 | CCCc1nc2c3cnn(-c4cccc(Cl)c4)c3ncn2n1 | inactive
103 | Cc1nc2nc(COc3ccccc3)[nH]n2c(=O)c1Cc1ccccc1 | inactive
104 | Cc1nc2cnc(Nc3ccccc3)nc2n(C[C@H]2CCCO2)c1=O | inactive
105 | O=C(O)C1CC=C(Cl)CC1C(=O)NCc1ccccc1 (stereo not given) | inactive
